The record followed here is PubChem BioAssay (NCI).

About 83,000 compounds went through this panel and 20% of them were active in at least one assay; those are over-represented in the sample as a whole.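 Negative percent growth values reflect cell death: -40 means 40% of the cells present at the start died, and -100 means all died.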 A number with no mark means an inactive call. Activity calls are given as the source filed them. Rule for the calls: active = growth percent below 10; inactive = the rest.

One assay relates to MOLT-4 leukemia. The experiment in a line: NCI-60 one-dose screen, 48 h (100 = growth as untreated, 0 = no growth, -100 = all killed). Particulars: 10 µM unless noted.
With `O=C1C[C@@H](c2ccccc2)Oc2c(Cc3ccccc3O)c(O)c(Cc3cc(Cc4cc(Cc5ccccc5O)ccc4O)ccc3O)c(O)c21`, the growth is 76.3%. Same read-out and setting: under `CCC(CC)N1C(=O)/C(=c2\sc3n(c2=O)C2C(NN=3)N(CC)C(=O)N2CC)c2ccccc21` (stereo unspecified) stands 10%. For the compound `COC(=O)Nc1ccc(-c2nc(-c3cccc(O)c3)c(-c3ccnc(Br)c3)[nH]2)cc1`, the growth was 21.5%. Same read-out and setting: under `CC(=O)Nc1ccc(NC(=O)Nc2cccc(-c3nc(-c4ccc(NC(=O)c5cccs5)cc4Cl)no3)c2)cc1C(F)(F)F` stands -0.998% (active); under `O=S(=O)(Nc1cc(Cl)cc(Cl)c1)c1ccc(-c2cnc(C3CC3)o2)cc1`, 32.6%. In the case of `CC(=O)Nc1ccc(NC(=O)Nc2cccc(-c3nc(-c4ccc(NC(=O)c5cccnc5)cc4Cl)no3)c2)cc1C(F)(F)F`, the growth was -30.8% (active). On the same count and under the same terms, under `O=C(Nc1cccc(-c2nc(-c3ccc(NC(=O)c4cccs4)cc3Cl)no2)c1)Nc1ccc(NC(=O)C2CC2)c(C(F)(F)F)c1` stands -4.78% (active).

As to `CN1C(=O)N(C)C2Nn3c(s/c(=C\c4ccccn4)c3=O)=NC21` (stereo unspecified), the growth is 110%.

The test system of a further assay is SR leukemia. The assay is described as above. Particulars: 10 µM unless noted.
`CCC(=O)Nc1ccc(-c2nc(-c3cccc(O)c3)c(-c3ccnc(Br)c3)[nH]2)cc1`: the growth was 38.2%. For the compound `NC(=O)c1c(NC(=O)c2cccc(OC(F)(F)F)c2)sc2c1CCC(=O)C2`, the growth is 30%. For `COc1cc(C2=NN(C(C)=O)C(c3ccc(N4CCOCC4)cc3)C2)cc(OC)c1OC` (stereo unspecified), the growth is 108%.

On to `CCC(=O)Nc1cc(Nc2cc(NC3CC3)n3ncc(C#N)c3n2)ccc1C`, for which the growth is 24.5%. For `O=C(CSc1ccc(-c2nc3ccccc3[nH]2)cn1)N1CCN(c2ccccc2F)CC1`, the growth is 52.5%. With `NCCN1CCN(c2nc(-c3ccccc3)nc3nc(-c4ccccc4)oc23)CC1`, the growth was 20.7%. Same read-out and setting: the value for `CCN(CC)Cc1c(-c2cccc(OC(F)(F)F)c2)[nH]c2ccc(N3CCCC3)cc2c1=O` was 91.4%; that for `C#C[C@]1(O)CC[C@H]2[C@@H]3CC=C4c5sc(-c6ccc(OC)cc6)nc5CC[C@]4(C)[C@H]3CC[C@@]21C` was 23.5%; that for `C#C[C@]1(O)CC[C@H]2[C@@H]3CC=C4c5sc(Nc6cc(OC)ccc6OC)nc5CC[C@]4(C)[C@H]3CC[C@@]21C` was 3.13% (active).

Regarding `O=C(Nc1cccc(-c2nc(-c3ccc(NC(=O)c4cccnc4)cc3Cl)no2)c1)Nc1ccc(NC(=O)C2CC2)c(C(F)(F)F)c1`, the growth was -14.4% (active). Still for that read-out and setting: the value for `O=C(Nc1ccc(-c2nc(-c3cccc(O)c3)c(-c3ccnc(Br)c3)[nH]2)cc1)c1ccccc1` was -15.2% (active); that for `COc1ccccc1N1CCN(C2=NN=C(c3cccc(Cl)c3)c3ccccc3C2)CC1` was -15.3% (active); that for `O=C(NNc1nc2cc(F)c(F)cc2n2cccc12)c1ncccn1` was 18.7%.

For the compound `O=C(CN1C(=O)CSC1=O)Nc1ccc(C(=O)/C=C/c2cc3ccccc3nc2Cl)cc1`, the growth is 36.7%.

On to `O=C(C[n+]1ccnc2ccccc21)c1ccc(O)c(O)c1`, for which the growth is 7.3% (active). Still for that read-out and setting: the value for `Cn1ccnc1C(=O)/C=C/c1ccc(C(=O)Nc2ccc(NC(=O)CCNC(=O)c3csc(Br)n3)cc2)cc1` was 12.5%; that for `COc1ccc(Oc2ccc(C3CC(c4cc(OC)c(OC)c(OC)c4)=NN3C(C)=O)cc2)cc1` (stereo unspecified) was 35.7%; that for `O=C1/C(=C/c2ccccc2[N+](=O)[O-])Oc2ccc(O)cc21` was 2.82% (active). Same read-out and setting: the value for `O=c1c2ccccc2nc(COc2ccccc2)n1/N=C/C=C/c1ccccc1` was 85.7%; that for `C#C[C@]1(O)CC[C@H]2[C@@H]3CC=C4c5sc(C6CC6)nc5CC[C@]4(C)[C@H]3CC[C@@]21C` was 46.5%; that for `Cc1ccc(S(=O)(=O)N/N=C/c2cn(-c3ccc(F)cc3)nc2-c2ccc(S(C)(=O)=O)cc2)cc1` was 107%. On the same count and under the same terms, under `C#C[C@]1(O)CC[C@H]2[C@@H]3CC=C4c5sc(-c6ccccn6)nc5CC[C@]4(C)[C@H]3CC[C@@]21C` stands 29.3%. Consider `CCOC(=O)c1c(NC(=O)c2cccc(C(F)(F)F)c2)sc2c(CN3CCN(C)CC3)c(O)ccc12`, for which the growth is 23.5%. Still for that read-out and setting: under `CCOC(=O)Nc1ccc(-c2nc(-c3cccc(O)c3)c(-c3ccnc(Br)c3)[nH]2)cc1` stands 9.74% (active); under `COc1ccc(NS(=O)(=O)c2ccc(-c3cnc(C4CC4)o3)cc2)cc1Cl`, 23.2%. Still for that read-out and setting: the value for `O=S(=O)(Nc1ccc(I)c(Cl)c1)c1ccc(-c2cnc(C3CC3)o2)cc1` was 27.9%; that for `O=S(=O)(Nc1ccc2c(c1)OC(F)(F)O2)c1ccc(-c2cnc(C3CC3)o2)cc1` was 27.8%; that for `O=C(CN1CCN(c2cc(=O)n(-c3ccccc3)c3ccccc23)CC1)Nc1ccc([N+](=O)[O-])cc1` was 88.6%. `CN(c1ccc(Cl)cc1)S(=O)(=O)c1ccc(-c2cnc(C3CC3)o2)cc1`: the growth was 8.67% (active). On the same count and under the same terms, under `O=C(/C=C/c1cn(-c2ccccc2)nc1-c1ccc(Cl)cc1)c1cc2ccccc2oc1=O` stands 45.2%; under `O=C1C[C@@H](c2ccccc2)Oc2c(Cc3ccccc3O)c(O)c(Cc3cc(Cc4cc(Cc5ccccc5O)ccc4O)ccc3O)c(O)c21`, 99.5%.

Turning to `CCC(CC)N1C(=O)/C(=c2\sc3n(c2=O)C2C(NN=3)N(CC)C(=O)N2CC)c2ccccc21` (stereo unspecified), the growth is 5.6% (active).

Turning to `COC(=O)Nc1ccc(-c2nc(-c3cccc(O)c3)c(-c3ccnc(Br)c3)[nH]2)cc1`, the growth is 32.7%. In the case of `CC(=O)Nc1ccc(NC(=O)Nc2cccc(-c3nc(-c4ccc(NC(=O)c5cccs5)cc4Cl)no3)c2)cc1C(F)(F)F`, the growth is -7.39% (active).

As to `O=S(=O)(Nc1cc(Cl)cc(Cl)c1)c1ccc(-c2cnc(C3CC3)o2)cc1`, the growth was 29.5%. The same measure, in the same setting: the value for `CC(=O)Nc1ccc(NC(=O)Nc2cccc(-c3nc(-c4ccc(NC(=O)c5cccnc5)cc4Cl)no3)c2)cc1C(F)(F)F` was -25.1% (active); that for `O=C(Nc1cccc(-c2nc(-c3ccc(NC(=O)c4cccs4)cc3Cl)no2)c1)Nc1ccc(NC(=O)C2CC2)c(C(F)(F)F)c1` was -25.9% (active). As for `CN1C(=O)N(C)C2Nn3c(s/c(=C\c4ccccn4)c3=O)=NC21` (stereo unspecified), the growth is 109%.
